# Test results taken from PubChem BioAssay AID1628 (Sanford-Burnham Center for Chemical Genomics, 2009).
# In all, about 190,000 compounds went through this assay and about 930 (0.49%) were called active. The list shows a part of the results. Measured potencies and affinities stand elsewhere. A number with no mark means an inactive call.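 The calls were made as follows: active = z-score of insulin promoter reporter brightness in nuclei below -3 at 5 µM, with at least 500 cells counted; inconclusive = wells with under 500 cells, flagged as toxic or sparse; inactive = the rest.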
# Experiment: insulin promoter down-regulators in MIN6 cells, imaging, high-content screening, mouse beta cells (AID 1628)
# Settings: MIN6 insulin promoter GFP reporter, at 5 µM, active compounds read low
row,SMILES,z-score
1,c1ccc2c3c([nH]c2c1)C1(CCCCC1)NCC3,-0.6
2,Cc1noc(C)c1CS(=O)(=O)c1ccc(Br)cc1,3.18
3,CN(C)c1ccc(/C=N/NC(=O)CN(c2ccccc2Cl)S(C)(=O)=O)cc1Br,3.57
4,Cc1cc(SCCOc2ccccc2)nc(N)n1,3.13
5,COc1c2ccoc2nc2c(OC)c(O)ccc12,-0.14
6,O=C1c2cccc3c(N4CCCCC4)ccc(c23)C(=O)N1c1ccccc1O,4.51
7,Cc1ccc2[nH]c3c(N4CCCCCC4)ncnc3c2c1,-3.59 (active)
8,Cc1cccc(N=Cc2[nH]c3ccc(Br)c(Cl)c3c2O)c1,16.6
9,CCC(=O)c1ccc(O)c(OC)c1,-1.5
10,CCOC(=O)Cn1c(=N)n(CCOc2cccc(C)c2)c2ccccc21,-4.7 (active)
11,CCOC(=O)Cn1c2ccc(F)cc2c2nc(C)sc21,3.68
12,COC1=CCC2([N+](=O)[O-])CN(CCO)CC1([N+](=O)[O-])C2 (stereo unspecified),3.03
13,CC(C)CCn1c(CN(C)Cc2ccccc2)nc2c1c(=O)n(C)c(=O)n2C,-5.09 (active)
14,Cc1ccccc1C(=O)NC1CCN(C(=O)N2CCOCC2)CC1,1.27
15,COc1ccc2nc(N/C(N)=N/C(=S)Nc3ccccc3)nc(C)c2c1,2.22
16,CCOC(=O)c1nnn(-c2nonc2N)c1CN1CCCCCC1,0.52
17,CC1(C)Cc2c(c(N3CCOCC3)nc3sc4c(NCc5ccco5)nnnc4c23)CS1,-6.38 (active)
18,Cc1cc(=O)oc2cc(OCC(=O)OCC(=O)NC3CC3)ccc12,3.8
19,CCS(=O)(=O)c1ccc2oc(SCC(=O)NC3CCCC(C)C3C)nc2c1 (stereo unspecified),4.28
20,CCCNC(=O)N1CCC(C(=O)c2ccc(Cl)cc2)CC1,3.79
21,O=c1[nH]c2ccccc2nc1/C=C/c1ccc(F)cc1,5.99
22,COc1cccc2sc(NNC(=O)C3=COCCO3)nc12,5.68
23,Cc1cc(C)cc(N=Cc2[nH]c3ccc(Br)c(Cl)c3c2O)c1,13.9
24,CCn1c(=NC(=O)c2ccc(S(=O)(=O)N(C)C)cc2)sc2cccc(OC)c21,-5.14 (active)

row,SMILES,z-score
1,Cc1ccc(S(=O)(=O)NC(N)=NCCc2ccc(Cl)cc2)cc1,-4.29 (active)
2,COc1cc(N2CCCC2)c(OC)cc1/C=C1/NC(=S)NC1=O,17.8
3,COc1ccc(/C=C2/SC(=O)N(CCNC(=O)C3CCCN3C(=O)c3cccs3)C2=O)cc1 (stereo unspecified),-4.56 (active)
4,Cc1cc(N2CCOCC2)ccc1/C=C1/SC(=O)NC1=O,1.71
5,COC(=O)c1nc2ccccn2c1F,2.02
6,Cc1c(C(=O)NCc2cccnc2)oc2ccc(S(=O)(=O)N3CCCCCC3)cc12,-5.16 (active)
7,CC1Cc2ccccc2N1S(=O)(=O)c1cccs1 (stereo unspecified),-6.66 (active)
8,CC(=O)OC(C(=O)NCc1ccc(F)cc1)c1ccccn1 (stereo unspecified),3.91
9,Cc1ccc(/C=N/Nc2ccc3ccccc3n2)o1,-3.22 (active)
10,CCOC(=O)c1sc(NCCNc2nc(C)c(C(=O)OCC)s2)nc1C,-0.64
11,FC(F)(F)c1cccc(N2CCN(Cc3cccnc3)CC2)c1,-4.71 (active)
12,NC(=O)CC[C@@H]1NC(=O)[C@@H]2CCCN2C(=O)c2cc([N+](=O)[O-])cc(I)c2NCCCC[C@@H](C(=O)NC(CC(=O)O)C(N)=O)NC1=O (stereo partly specified),-4.71 (active)
13,CCCCCCc1cc2cc(C(=O)Nc3ccc(OC)cc3)c(=O)oc2cc1O,-4.12 (active)
14,COc1ccc(S(=O)(=O)N2CCCCC2)cc1NC(=O)CSc1ncnc2ccccc12,-4.48 (active)
15,CC1(C)Cc2c(C#N)c(SCC(=O)c3ccccc3)nc(N3CCOCC3)c2CS1,-3.04 (active)
16,CCOc1ccc(C2=C(C=Nc3c(C)n(C)n(-c4ccccc4)c3=O)C(c3ccc(F)cc3)c3ccccc3O2)cc1 (stereo unspecified),-4.16 (active)
17,CC(Cc1cccs1)NC(=O)Nc1ccccc1 (stereo unspecified),-4.74 (active)
18,COc1cc(C)nc(N2CCCC(C(=O)Nc3cccc(Cl)c3C)C2)n1 (stereo unspecified),3.87
19,N#C/C(=C\c1ccc(-c2ccc(C(=O)O)cc2)o1)c1nc2ccccc2[nH]1,6.2
20,O=C(CSc1ncccn1)NC(=O)c1ccccc1,0.73
21,COc1ccc(CN2CCN(c3ccccn3)CC2)cc1OCc1ccccc1,-8.87 (active)
22,CCOC(=O)N1CCN(C(=O)CSc2ccc3nnc(CCNC(=O)c4ccc(OC)cc4)n3n2)CC1,3.73
23,COc1ccc(-c2ccc3c(N)c(C(=O)c4cccc(OC)c4)sc3n2)cc1,4.07
24,CC(C)(C)NC(=S)N/N=C\c1ccc(-c2ccc([N+](=O)[O-])cc2)o1,14.4

row,SMILES,z-score
1,CN1CC=C2C(C#N)=C(N)C(C#N)(C#N)C(c3cccc(Cl)c3Cl)C2C1 (stereo unspecified),14.1
2,CC1CCc2c(C(=O)N3CCN(S(=O)(=O)c4cccs4)CC3)csc2C1 (stereo unspecified),-3.81 (active)
3,O=C(Nc1nc(-c2cccs2)cs1)c1ccc(Cl)s1,-3.6 (active)
4,COc1ccc(N(CC(=O)Nc2ccccc2C(=O)NCC(C)C)S(C)(=O)=O)cc1,-3.31 (active)
5,CCCCCOC(=O)Cn1c(N2CCCCCC2)nc2c1c(=O)[nH]c(=O)n2C,-0.48
6,COc1ccc(N2C(=O)CCC(C(=O)NCCCN3CCC(C)CC3)C2c2ccc(OC)c(OC)c2)cc1 (stereo unspecified),4.36
7,CCOC(=O)C(C(C)=O)C(c1ccc(OCCC(C)C)cc1)C(C(C)=O)C(=O)OCC (stereo unspecified),0.98
8,CCCCNC(=S)NC(=O)c1ccc(Cl)cc1Cl,3.14
9,Cn1cnc2c(NCc3ccco3)ncnc21,-0.11
10,COc1ccc(C(=O)N(CN2CCCC2=O)c2ccc(C)cc2)cc1,3.42
11,Cc1ccccc1SCc1noc(C(=O)NC(C)C)c1C(=O)O,3.02
12,NC(CO)C(O)c1ccc([N+](=O)[O-])cc1 (stereo unspecified),-0.09
13,CC1(C)CC(N2CCCC2)=CC(=[N+]2CCCCCC2)C1,-4.54 (active)
14,C=CCn1c(-c2oc3nc(-c4ccccc4)cc(-c4ccccc4)c3c2N)n[nH]c1=S,5.57
15,CC(C)Cn1cnc2c1c(=O)n(C)c(=O)n2C,-0.43
16,CCNc1c2c3c(cccc3n(C)c1=O)C(=O)c1ccccc1-2,15.6
17,COc1cccc(/C=N/NC(=O)c2ccc(N(C)S(=O)(=O)c3ccccc3)cc2)c1OC,3.8
18,CCN(CC)S(=O)(=O)c1cccc(-c2n[nH]c(=S)n2/N=C/c2ccc(C(=O)OC)cc2)c1,-4.66 (active)
19,CCOC(=O)c1c(NC(=O)COC(=O)c2cc(OC)c(OC)cc2[N+](=O)[O-])sc(C)c1C,-7.34 (active)
20,CCOc1ccc(CNC(=O)CCn2c(=O)oc3ccccc32)cc1,3.4
21,O=C(COc1ccc(Cl)cc1)NCc1nnc(SCC(=O)NC2CCCCC2)o1,3.28
22,CC(C)(C)NC(=O)CSc1n[nH]c(=O)n1-c1ccccc1,2.5
23,O=C(Nc1ccc(S(=O)(=O)N2CCCCC2)cc1)c1ccncc1,-3.68 (active)
24,CSc1nc(-c2ccco2)nn1C(=O)c1ccco1,-6.58 (active)

row,SMILES,z-score
1,CC1=C/C(=C\C=C(C#N)C#N)N(C)c2ccccc21,4.05
2,Cc1nn(-c2ccccc2)c(C)c1NC(=O)CCl,3.88
3,CCn1c(CN2CCCCCC2=O)nnc1SCc1cnc(-c2ccccc2)s1,-3.13 (active)
4,Nc1c(Cl)ncnc1N1CCCC1,-3.27 (active)
5,Cc1ccc(-c2cc(N)n(-c3ccccc3)n2)cc1,5.28
6,COC(=O)[C@@H](NC(=O)Nc1cccc(OC)c1)C(C)C,3.01
7,CC(C)Sc1nc(SCC(=O)NCc2ccco2)c2c3c(sc2n1)COC(C)(C)C3,-3.28 (active)
8,CCOc1ccc(C(=O)O)cn1,0.1
9,N#Cc1ccsc1NC(=O)COC(=O)c1ccc2ccccc2c1,-6.27 (active)
10,N#CC(C#N)=C1C=C2C=C(N3CCOCC3)CCC2CC1 (stereo unspecified),15.6
11,Cc1ccc(-n2nnnc2SC(C)C(=O)NCC(=O)Nc2ccc(F)c(F)c2F)c(C)c1 (stereo unspecified),-4.63 (active)
12,CC(C)(CO)C(O)C(=O)NCCC#N (stereo unspecified),-1.31
13,COc1ccc(OCC(=O)Nc2ccccc2C(=O)N2CCOCC2)cc1,1.77
14,CCN(CCNC(=O)C1CCCN(S(=O)(=O)CC)C1)c1ccccc1 (stereo unspecified),3.08
15,COc1ccc2c(c1)NC(c1ccc(N(C)C)cc1)c1cccn1-2 (stereo unspecified),12
16,Nc1c(C(=O)O)sc2nc(-c3ccccc3)cc(-c3ccccc3)c12,4.64
17,CCCNc1c(F)c(F)c2c(C)c3ccccc3nc2c1F,5.94
18,CCn1c(SCC(=O)Nc2cc(C)on2)nc2c(c1=O)SC(C)C2 (stereo unspecified),-3.41 (active)
19,N#C/C(=C/c1ccc(-c2cc(C(=O)O)cc(C(=O)O)c2)o1)c1nc2ccccc2s1,3.02
20,CC1(C)NC(=O)N(CCCCOc2ccc3c(c2)CCC3)C1=O,-1.15
21,CCC(CC)COC(=O)C(C#N)c1nc2ccccc2nc1N1CCN(CC)CC1 (stereo unspecified),-3.84 (active)
22,C/C(=C\c1ccccc1)CN1CCN(c2ccccc2)CC1,1.49
23,CCn1c(SCC(=O)c2c[nH]c3ccccc23)nc2cc(S(=O)(=O)N3CCOCC3)ccc21,3.09
24,Cc1csc(NC(=O)CN(C)S(=O)(=O)c2cccc3cccnc23)n1,3.05
